The sample as a whole holds a higher share of hits than the screen did.
IDE exosite inh – exo-site inhibitors of human insulin-degrading enzyme | P14735 | purified IDE, FL-6b probe fluorescence polarization; stronger effect = lower value | z-score at 20 µM | 17,000 tested, 6.3% active;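 active = z-score of -3 or lower, meaning strong loss of probe binding signal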;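 note: His-tagged human IDE residues 42-1019 made in E. coli with 30 nM FL-6b probe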
* = called active by the depositor.

SMILES	IDE exosite inh
CCC(=O)N1[C@H](CO)[C@@H]2c3ccccc3N(C(=O)c3cnccn3)C[C@@H]21	0.33
O=C(Cc1cccnc1)N1CC(=O)N2[C@H](CO)[C@@H](c3ccc(-c4cccc(F)c4)cc3)[C@@H]2C1	-3.4*
O=C(Nc1ccc(C(F)(F)F)cc1)N[C@@H]1C=C[C@H](CC(=O)N2CCCCC2)O[C@H]1CO	0.65
C/C=C/c1ccc([C@H]2[C@@H](CO)N3CCCCN(C(=O)Nc4ccccc4F)C[C@@H]23)cc1	-0.84
C/C=C/c1ccc([C@@H]2[C@@H](CO)N(C(=O)C3CCC3)[C@H]2CN(CC)C(=O)CC)cc1	0.68
COCC#Cc1ccc([C@@H]2[C@H](C#N)N(C(=O)Cc3ccccc3)[C@H]2CO)cc1	-0.27
COc1ccccc1-c1ccc([C@H]2[C@H](C#N)N(C(=O)CN(C)C)[C@H]2CO)cc1	-14*
C/C=C/c1ccc(C2[C@H]3CNC[C@@H]2N3C(=O)Nc2ccccc2Cl)cc1 (stereo partly drawn)	0.32
C[C@H]1CC=CC[C@@H](c2ccccc2)NC(=O)[C@H](C)N(C)C(=O)c2ccccc2O1 (mixture of isomers)	0.87
CN1c2ccc(Br)cc2[C@H]2[C@H](CCN2S(=O)(=O)c2ccccc2F)[C@H]1CO	2.3
C/C=C/c1ccc([C@H]2[C@H](CO)N3C(=O)CN(C(=O)Nc4ccc(OC)cc4)C[C@@H]23)cc1	-0.39
COCC#Cc1ccc([C@@H]2[C@H](CO)N3CCCCN(C(=O)COC)C[C@@H]23)cc1	1.8
CC(C)[C@@H]1C(=O)N[C@@H](c2ccc(F)cc2)CC=CC[C@H](C)Oc2ccccc2C(=O)N1C (mixture of isomers)	0.4
N#C[C@H]1[C@H](c2ccccc2-c2ccccc2)[C@@H](CO)N1C(=O)Cc1ccncc1	1.5
O=C(C1CCOCC1)N1C[C@@H]2N[C@H](C1)C2c1ccc(-c2cncnc2)cc1 (stereo partly drawn)	3.1
COCC(=O)N1CCCCN2[C@H](CO)[C@H](c3ccc(C#Cc4ccccc4)cc3)[C@H]2C1	-6.3*
CCS(=O)(=O)Nc1ccc2c(c1)C(=O)N(C)[C@@H]1CC[C@H](CC(=O)N3CCN(C)CC3)O[C@@H]1CO2	0.8
COc1cccc(C#Cc2ccc([C@H]3[C@H](CO)N4C(=O)CN(C(C)=O)C[C@@H]34)cc2)c1	-5.4*
COc1cccc(NC(=O)N2CC(=O)N3[C@H](CO)[C@H](c4ccc(C#CCC5CCCC5)cc4)[C@H]3C2)c1	0.51
COc1cccc(C(=O)Nc2ccc3c(c2)C(=O)N(C)[C@@H]2CC[C@@H](CC(=O)NCc4ccc(F)cc4)O[C@H]2CO3)c1	-0.98
Cc1cccc(S(=O)(=O)N2CCCCN3[C@H](CO)[C@@H](c4ccc(-c5cccnc5)cc4)[C@@H]3C2)c1	-3.7*
COc1cccc(CN2[C@@H]3CNC[C@H]2[C@H]3c2ccc(-c3ccccc3OC)cc2)c1	-3.4*
COc1ccc(-c2ccccc2[C@H]2[C@@H](CO)N(C(=O)C3CC3)[C@H]2C#N)cc1	4
Cc1ccccc1-c1ccc([C@@H]2[C@@H](CO)N3C(=O)CN(C(=O)Nc4ccc(F)cc4)C[C@H]23)cc1	-1.4
COCC#Cc1ccc([C@H]2[C@H](CO)N3CCCCN(S(=O)(=O)c4ccccc4F)C[C@@H]23)cc1	1.1
SMILES	IDE exosite inh
N#C[C@@H]1[C@H](c2ccc(C3=CCCC3)cc2)[C@@H](CO)N1c1nc(-c2ccccc2)cs1	0.18
Cc1ccccc1-c1ccc([C@H]2[C@H]3CN(C(=O)NC4CCCC4)CCCCN3[C@H]2CO)cc1	-5.7*
COc1cccc(-c2ccc([C@@H]3[C@H](CO)N4CCCCN(C(=O)c5ccc6c(c5)OCO6)C[C@@H]34)cc2)c1	-1.9
CCCC(=O)N1CC2(C1)CN(Cc1cccnc1)[C@@H](CO)c1[nH]c3cc(OC)ccc3c12	-2.3
COc1ccc(NC(=O)N2C[C@H](O)COC[C@H]3O[C@H](CC(=O)N4CCCCC4)CC[C@@H]32)cc1	1.3
CCC(=O)N1CCCCN2[C@@H](CO)[C@@H](c3ccc(-c4cccnc4)cc3)[C@@H]2C1	0.016
OC[C@H]1[C@H](c2ccc(-c3ccccc3F)cc2)[C@@H]2CN(Cc3cccnc3)CCCCN12	2.6
CN(C[C@H]1[C@@H](c2ccccc2)[C@H](CO)N1Cc1ccccn1)S(C)(=O)=O	0.38
O=C(c1ccccc1)N1CC(=O)N2[C@H](CO)[C@@H](c3ccc(C#CCC4CCCC4)cc3)[C@H]2C1	0.36
O=C(C[C@@H]1CC[C@@H]2[C@H](COC[C@H](O)CN2S(=O)(=O)c2cccc(Cl)c2)O1)N1CCOCC1	1.3
COCC(=O)Nc1ccc2c(c1)C(=O)N(C)[C@@H]1CC[C@@H](CC(=O)NCCCN(C)C)O[C@H]1CO2	0.71
OC[C@H]1[C@@H](c2ccccc2)[C@@H](CNCC2CCC2)N1CC1CC1	2.5
COc1cccc(-c2ccc([C@H]3[C@H](CO)N4CCCCN(S(=O)(=O)c5cn(C)cn5)C[C@@H]34)cc2)c1	-0.35
COc1ccc2c3c([nH]c2c1)[C@@H](CO)N(C(=O)Nc1ccc(F)cc1)CC31CCN(S(=O)(=O)c2cn(C)cn2)CC1	-0.64
C/C=C/c1ccc([C@@H]2[C@@H](CO)N(C(C)=O)[C@H]2CN(CC)C(=O)CN(C)C)cc1	-1.2
Cc1cccc(S(=O)(=O)N2[C@@H]3CNC[C@H]2C3c2ccc(-c3ccccc3C)cc2)c1 (stereo partly drawn)	-4*
COc1ccc(-c2ccc([C@@H]3[C@@H](CO)N4CCCCN(C(=O)NC(C)C)C[C@@H]34)cc2)cc1	-4.1*
N#C[C@H]1[C@@H](c2ccc(C#Cc3ccccc3F)cc2)[C@@H](CO)N1C(=O)C1CCC1	0.33
Cc1ccccc1-c1ccc([C@@H]2[C@@H](CO)N3CCCCN(C(=O)c4cccnc4)C[C@H]23)cc1	-2.2
CN(C)C(=O)c1cccc(-c2ccc([C@@H]3[C@@H](CO)N4C(=O)CN(C(=O)C5CC5)C[C@H]34)cc2)c1	2.2
N#Cc1ccc(-c2ccc([C@H]3[C@@H](CO)N4C(=O)CN(C(=O)C5CCC5)C[C@@H]34)cc2)cc1	1.7
COCC(=O)N1CC(=O)N2[C@@H](CO)[C@H](c3ccc(C#Cc4cccc(OC)c4)cc3)[C@@H]2C1	-5*
O=C(c1ccncc1)N1C[C@@H]2N[C@H](C1)C2c1ccc(-c2ccncc2)cc1 (stereo partly drawn)	3.2
COc1ccc([C@@H]2C/C=C\C[C@@H](c3ccc4c(c3)OCO4)NC(=O)[C@H](c3ccccc3)CC(=O)N2)c(OC)c1	2
O=C(c1ccncc1)N1CC(=O)N2[C@H](C1)[C@@H](c1ccc(/C=C/c3ccccc3)cc1)[C@@H]2CO	-6*
SMILES	IDE exosite inh
CCCNC(=O)N1[C@H](C#N)[C@@H](c2ccc(-c3cccc(OC)c3)cc2)[C@H]1CO	-1.3
OC[C@@H]1[C@@H](c2ccc(-c3ccc(F)cc3)cc2)[C@H]2CN(Cc3cccnc3)CCCCN12	0.73
C[C@@H](NC(=O)C[C@@H]1C=C[C@H](NC(=O)c2cccnc2)[C@@H](CO)O1)c1ccccc1	-0.72
O=C(C1CCC1)N1CC(=O)N2[C@H](CO)[C@@H](c3ccc(C#CCc4ccccc4)cc3)[C@H]2C1	2.2
C[C@H](CO)N1C[C@H](C)[C@H](CN(C)C(=O)Nc2ccc(-c3ccccc3)cc2)OCc2ccccc2-c2ccccc2C1=O	-1.7
COc1ccc(-c2ccc([C@H]3[C@H](CO)N4C(=O)CN(C(=O)c5ccccn5)C[C@@H]34)cc2)cc1	-0.092

Screening data as filed in PubChem BioAssay.
